Assay results: PubChem BioAssay AID1823 (The Scripps Research Institute Molecular Screening Center, 2009)
About 70 (0.4%) of roughly 16,000 compounds were called active. The sample holds actives, similar compounds and a random draw of the others, so the mix is not that of the screen. Values without a mark were called inactive. No stated cut-off is given here; in the data, active means inhibition above about 75%; inactive means the rest.

Assay: quenches luminol chemiluminescence in Nox1 counter-screen (AID 1823)
Conditions: HRP/luminol/H2O2 chemiluminescence counterscreen; at 6.7 µM; hits give high values
Work on Cc1onc(-c2ccccc2Cl)c1NC(=O)N1c2ccc(F)cc2CCC1C (centres undefined) yielded an inhibition of 8.92%.
Work on COc1cccc2c1c(NS(=O)(=O)c1cn(C)cn1)nn2C yielded an inhibition of -21.4%.
With COC(=O)c1sc(S(C)=O)c(-c2ccon2)c1C (centres undefined) the inhibition was 0.42%.
c1ccc2c(c1)NC(C1Nc3ccccc3O1)O2 (centres undefined) showed an inhibition of 8.91%.
Compound CCOC(=O)c1c(C)csc1NC(=O)CC(=O)C(F)(F)F has an inhibition of -0.11%.
With N#Cc1ccc(-c2csc(COc3ccccc3Cl)n2)cc1 the inhibition was -1.21%.
O=C(NNC(=S)Nc1ccccc1Cl)c1ccc(OC(F)(F)F)cc1 gave an inhibition of 2.9%.
O=C(NCc1csc(-c2cccs2)n1)Nc1ccccc1-c1ccccc1 gave an inhibition of 0.51%.
COc1ccc(OC(=O)/C=C/c2sc3ccccc3c2C)cc1 gave an inhibition of -0.97%.
Compound O=C(CSc1ccc(Cl)cc1)NCCSCc1ccco1 has an inhibition of -0.61%.
CCc1cccc(C)c1N(C(C)=O)C1=NCCC(=O)S1 showed an inhibition of -4.86%.
Cc1cc(/C(N)=N/OC(=O)c2cccs2)c(-c2ccccc2)o1 showed an inhibition of -4.79%.
CCOC(=O)NC(=O)/C(=C/NC(C)C)C(=O)OCC gave an inhibition of 2.4%.
O=C(O)CC1(CC(=O)Nc2ccc(N3CCCCC3)cc2)CCCCC1 showed an inhibition of -6.38%.
Compound COc1ccc2cc(/C(C)=N/OC(=O)Nc3ccccc3)ccc2c1 has an inhibition of -18.6%.
O=C(NCc1cccnc1)Nc1cccc(NC(=O)NCc2cccnc2)c1F showed an inhibition of 1.8%.
NS(=O)(=O)c1cccc(NC(=O)c2ccccc2)c1 gave an inhibition of -5.88%.
For C/C(=N\NC(N)=S)c1ccncc1, the inhibition was 15%.
With NNC(=O)c1cc(OCC(F)(F)F)nc(OCC(F)(F)F)c1 the inhibition was 9.46%.
Compound CN(Cc1nnc(-c2ccc3ccccc3c2)o1)c1nnc(C(F)(F)F)s1 has an inhibition of -4.66%.
COC(=O)c1sccc1NC(=S)Nc1ccc(C)cc1 gave an inhibition of -25.1%.
For CC(=O)NC(Cc1c[nH]c2ccccc12)C(=O)O (centres undefined), the inhibition was -1.35%.
Cn1nccc1NC(=O)CC(CC(=O)O)c1ccccc1 (centres undefined) gave an inhibition of -2.7%.
In the case of Cn1c(=O)c(C#N)cn(-c2ccccc2)c1=O, the inhibition is reported as -4.85%.
With CCCCCCNC(=O)NCCCCCC the inhibition was -3.83%.
O=C(NNc1ccccc1C(F)(F)F)NS(=O)(=O)c1ccc(Cl)cc1 gave an inhibition of -2.61%.
CC(C)(C)NC(=O)[C@@H]1C[C@@H]2CCCC[C@@H]2CN1C(=O)c1ccno1 gave an inhibition of -0.12%.
Work on CC(C)NC(=O)NNc1c(Cl)cncc1Cl yielded an inhibition of -1.24%.
For O=C1Nc2ccccc2C12NNC(=S)NN2, the inhibition was 7.82%.
O=C(Nc1ccccc1)Nc1nc2ccccc2s1 gave an inhibition of -7.1%.
In the case of CO/N=C(/C)c1ccc2c(c1)CCO2, the inhibition is reported as -0.06%.
For O=S(=O)(Oc1cccc(C(F)(F)F)c1)c1cc(S(=O)(=O)c2ccccc2)cs1, the inhibition was 3.95%.
In the case of COC(=O)C(C#N)c1ccc(C(F)(F)F)cc1[N+](=O)[O-] (centres undefined), the inhibition is reported as 4.34%.
With N/C(Cc1cccs1)=N\OC(=O)c1ccccc1 the inhibition was -0.54%.
With CC1(NC(=O)OCc2ccccc2)CC1NC(=O)OCc1ccccc1 (centres undefined) the inhibition was 1.98%.
In the case of CCOC(=O)c1cc(CC)sc1NC(=O)c1cccc(C(F)(F)F)c1, the inhibition is reported as -4.21%.
Compound O=C(CSC(=S)N1CCCCC1)c1c(F)cccc1F has an inhibition of 26.8%.
For O=C(O)CC(CC(=O)N1CCOCC1)c1ccccc1 (centres undefined), the inhibition was -4.82%.
With N#Cc1c(C2CCCCC2)[nH]c(=S)[nH]c1=O the inhibition was 11.2%.
O=C(Nc1ccc(F)cc1OC(F)(F)F)N1CCC(O)CC1 showed an inhibition of -1.8%.
With O=C1c2ccccc2C(=O)N1CCCN1CCN(Cc2c(F)cccc2Cl)CC1 the inhibition was -3.51%.
Compound O=C(O)C1CC2CC1CCC2O (centres undefined) has an inhibition of -5.03%.
Work on O=[N+]([O-])c1ccc2c(c1)CCN2S(=O)(=O)c1ccccc1 yielded an inhibition of -4.92%.
Compound Cn1cc(C(=O)c2ccc(Cl)cc2)cc1/C=C(\C#N)S(=O)(=O)c1ccc(C(F)(F)F)cn1 has an inhibition of 2.9%.
With O=S(=O)(c1ccccc1)c1cc(C(F)(F)F)cc(C(F)(F)F)c1 the inhibition was -1.49%.
With COc1cccc(NC(=S)NNC(=S)NC2CC3CCC2C3)c1 (centres undefined) the inhibition was 5.57%.
Compound Cc1ccc(S(C)(=O)=NC(=O)NS(=O)(=O)Oc2ccc(Cl)cc2Cl)cc1 (centres undefined) has an inhibition of 2.88%.
For CCOC(=O)c1c(NC(=S)Nc2ccccc2)sc2c1CCN(C)C2, the inhibition was 0.9%.
COc1cc(CC/C(C)=N/O)ccc1O showed an inhibition of 2.62%.
With CS(=O)(=O)Nc1ccc(/C(N)=N/OC(=O)c2cccs2)cc1 the inhibition was 2.83%.
With CCOC(=O)c1cc(C)n(-c2cccc([N+](=O)[O-])c2)c1-c1ccccc1 the inhibition was 1.22%.
For O=C(Nc1ccccc1C(=O)NCc1c(F)cccc1Cl)c1ccccc1Cl, the inhibition was 4.86%.
In the case of Cc1nc(-c2ccc(NC(=O)COCC(=O)O)cc2)cs1, the inhibition is reported as 21.6%.
Cc1ccc(SCC(=O)Nc2ccc(F)cc2F)cc1 gave an inhibition of -8.4%.
CC(C)(C)c1ccc(C(=O)CC(N)=O)cc1 showed an inhibition of 6.19%.
With CNC(=O)NNC(=O)Cn1nnc(N2CCCCC2)n1 the inhibition was 14.1%.
For COc1ccc(C2CC(c3cccs3)=Nc3ccccc3S2)c(Cl)c1OC (centres undefined), the inhibition was -0.88%.
With CNC(=O)c1ccccc1Sc1ccccc1C(=O)NC the inhibition was -0.03%.
In the case of CCOC(=O)NC(=O)/C(=C/NCc1cccs1)C(=O)OCC, the inhibition is reported as 1.42%.
Work on N#CC(C#N)=CNc1c(F)cccc1Cl yielded an inhibition of -4.02%.
CSc1cccc(NC(=O)C(=O)NCCc2ccccn2)c1 gave an inhibition of 3.62%.
O=[N+]([O-])c1cc(C(F)(F)F)ccc1OCCO showed an inhibition of -3.63%.
In the case of c1ccc2sc(-c3csc(-c4ccc5c(c4)OCCO5)n3)nc2c1, the inhibition is reported as 3.06%.
Compound Cn1ncc(Br)c1NC(=O)C(C)(C)C has an inhibition of 4.37%.
Compound O=c1c2cc(-c3ccccc3)sc2nc2n1N=C(c1cccs1)CS2 has an inhibition of -0.02%.
For CN(C(=O)Nc1ccc(Cl)cc1)n1cnc2ccccc2c1=O, the inhibition was -2.37%.
COc1cc(OC)nc(S(C)(=O)=O)n1 showed an inhibition of -4.97%.
Work on CSc1sc(C(N)=O)cc1C#N yielded an inhibition of -6.88%.
Work on Cc1nc(C(F)(F)F)ccc1C(=O)NC1CCCc2ccccc21 (centres undefined) yielded an inhibition of 3.59%.
In the case of CCOC(=O)Cn1cc(Cl)ccc1=O, the inhibition is reported as -6.12%.
Compound NC(=O)c1sccc1Br has an inhibition of -1.3%.
Compound CC(=O)Nc1ccc(NC(=O)c2cc(C)ccc2[N+](=O)[O-])c(C)c1 has an inhibition of 0.85%.
Cc1ccc(Oc2c(C)[nH]c(=S)[nH]c2=O)cc1 showed an inhibition of -0.85%.
In the case of Cc1ccc(N=C2SC3(CC3)C(=O)N2c2ccc(C)cc2)cc1, the inhibition is reported as -0.15%.
Cc1cc(C)nc(NC(=S)c2ccc(NC(=O)/C=C/C(=O)O)cc2)n1 showed an inhibition of -2.67%.
For Cc1ccccc1NC(=O)NCc1ccco1, the inhibition was -0.91%.
In the case of Cc1cc(C)nc(N/C=C(\C#N)S(=O)(=O)c2ccc(Cl)cc2)n1, the inhibition is reported as 2.84%.
For O=c1[nH]cc(Br)c(=O)[nH]1, the inhibition was -0.43%.
Work on Cc1ccc(S(=O)(=O)NNC(=O)c2ccccc2N)cc1 yielded an inhibition of 37.9%.
For COc1ccc(Cc2nnc(SC)[nH]c2=O)cc1, the inhibition was 1.75%.
N#C/C=C/c1ccc(C(F)(F)F)cc1[N+](=O)[O-] gave an inhibition of 1.6%.
Work on N/C(=N\OC(=O)c1cccc(Cl)c1)c1ccc2nonc2c1 yielded an inhibition of -0.67%.
Work on N#C/C(=C\c1ccsc1Sc1ccc(Cl)cc1)S(=O)(=O)c1ccc(Cl)cc1 yielded an inhibition of 2.56%.
Compound CC(C)S(=O)(=O)/C(C#N)=C/c1ccccc1OC(F)(F)F has an inhibition of -0.54%.
N#Cc1sccc1Br showed an inhibition of 0.55%.
O=C(Nc1ccccc1N1CCOCC1)C1CCN(c2nccc(C(F)(F)F)n2)CC1 showed an inhibition of -1.03%.
In the case of CCOC(=O)O/N=C(\N)c1ccc(Cl)cc1, the inhibition is reported as -3.37%.
Cc1nc(C(F)(F)F)ccc1NC(=O)/C=C\C(=O)O showed an inhibition of 1.91%.
O=C(CSc1nc2ccccc2o1)N1CCC(n2cccc2)CC1 gave an inhibition of 10%.
COc1ccc2c(OC(C)=O)coc2c1 gave an inhibition of -1.52%.
In the case of N#CNC(N)=Nc1cc(Cl)ccc1Cl, the inhibition is reported as -0.88%.
For COC(=O)/C=C/c1cn(C2OCC(CO)C2O)c(=O)[nH]c1=O (centres undefined), the inhibition was -0.07%.
For FC(F)(F)c1cccc(-n2c(-c3ccncc3)n[nH]c2=S)c1, the inhibition was 97.8% (active).
Work on C/C(=N\O)C(C)(C)Nc1ccc(C(C)(C)C)cc1 yielded an inhibition of -0.65%.
For c1ccc(-c2nsc(N3CCNCC3)n2)cc1, the inhibition was -5%.
O=C(/C=C/c1cccc2ccccc12)N1CCCCC1 showed an inhibition of 2.1%.
With O=[N+]([O-])c1ccc(C2CC2(Br)Br)cc1 (centres undefined) the inhibition was 0.05%.
With O=C(Nc1ccccc1-c1ccccc1)c1cccs1 the inhibition was 0.86%.
CCOC(=O)c1c(-c2ccco2)csc1NC(=O)Nc1ccc(Cl)cc1 gave an inhibition of 3.19%.
Work on COc1ccc(/C(C)=N/Nc2c([N+](=O)[O-])cc(C(F)(F)F)cc2[N+](=O)[O-])cc1CC#N yielded an inhibition of -5.96%.
O=C(O)CCc1cccnc1 gave an inhibition of -4.95%.
COC(=O)c1cc(S(=O)(=O)NCc2csc(-c3cccs3)n2)oc1C gave an inhibition of 2.46%.
In the case of COc1cccc(C(=O)c2sc3nsc(SCc4ccc(F)cc4)c3c2N)c1, the inhibition is reported as 9.11%.
In the case of CC(C)c1ccc(N2C(=O)/C(=C\c3ccc(-c4ccc([N+](=O)[O-])cc4)o3)SC2=S)cc1, the inhibition is reported as 2.47%.
